Compounds without any hit were thinned out: in the full panel of roughly 83,000, 20% have a hit.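 Testing used 96-well plates and a 48-hour single-concentration exposure. Example: -40 means 40% of the starting cells died.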 Values without a mark were called inactive. Activity calls are given as the source filed them. The calls were made as follows: active = growth percent below 10; inactive = the rest.
Key:
Test in all cases: NCI-60 one-dose screen, 48 h (100 = growth as untreated, 0 = no growth, -100 = all killed)
Conditions in all cases: 10 µM unless noted
NCI-H23 lung = tested on: NCI-H23 lung
NCI-H226 lung = tested on: NCI-H226 lung
NCI-H322M lung = tested on: NCI-H322M lung
HOP-62 NSCLC = tested on: HOP-62 NSCLC
NCI-H460 lung = tested on: NCI-H460 lung
HOP-92 NSCLC = tested on: HOP-92 NSCLC
NCI-H522 lung = tested on: NCI-H522 lung
A549/ATCC NSCLC = tested on: A549/ATCC NSCLC
786-0 renal = tested on: 786-0 renal
COLO 205 colon = tested on: COLO 205 colon
DU-145 prostate = tested on: DU-145 prostate
K-562 leukemia = tested on: K-562 leukemia
MALME-3M melanoma = tested on: MALME-3M melanoma
MDA-MB-231 breast = tested on: MDA-MB-231 breast
RXF 393 renal = tested on: RXF 393 renal
SF-268 CNS = tested on: SF-268 CNS
SF-295 CNS = tested on: SF-295 CNS
SF-539 CNS = tested on: SF-539 CNS
UACC-257 melanoma = tested on: UACC-257 melanoma
M14 melanoma = tested on: M14 melanoma

Structure (SMILES)	growth (NCI-H23 lung)	growth (NCI-H226 lung)	growth (NCI-H322M lung)	growth (HOP-62 NSCLC)	growth (NCI-H460 lung)	growth (HOP-92 NSCLC)	growth (NCI-H522 lung)	growth (A549/ATCC NSCLC)	growth (786-0 renal)	growth (COLO 205 colon)	growth (DU-145 prostate)	growth (K-562 leukemia)	growth (MALME-3M melanoma)	growth (MDA-MB-231 breast)	growth (RXF 393 renal)	growth (SF-268 CNS)	growth (SF-295 CNS)	growth (SF-539 CNS)	growth (UACC-257 melanoma)	growth (M14 melanoma)
CC1=CCC[C@@H]2C1(C)CC[C@H](C)[C@@]2(C)CC1=CC(=O)C(SC(C)(C)C)=CC1=O (stereo not given in full)	81.2%	84.7%	87.6%	97.8%	83.5%	75.2%	62.9%	73.3%	82.4%	100%	77.6%	57.8%	82.3%	78.3%	74.5%	85.3%	85.1%	89.9%	90.3%	88.9%
Cc1cc(C)c(-c2c(O)c(Br)c(-c3c(C)cc(C)c(Br)c3C)c(O)c2Br)c(C)c1Br	43.7%	52.1%	38.1%	62%	1.57% (active)	-3.74% (active)	-70.3% (active)	18.6%	24.8%	-67.2% (active)	33.4%	15.2%	-6.91% (active)	-42.5% (active)	-48.7% (active)	31%	-10.2% (active)	22.3%	-19% (active)	29.6%
COC(=O)Cc1nc(C#N)c(N(C)C)o1	95.4%	96.3%	97.2%	96.7%	101%	95.9%	90.3%	95.8%	97.6%	104%	112%	91.1%	105%	100%	106%	94.8%	100%	99%	95.7%	103%
CCN(CC)c1ccc(N2C(=O)/C(=C/c3cccs3)SC2=S)cc1	94.8%	93.7%	91.7%	106%	97.8%	6.63% (active)	82.9%	92%	95.6%	101%	100%	94%	84.2%	91.3%	98.3%	92.1%	99.6%	94.3%	80.6%	95.4%

— PubChem BioAssay (NCI)
